# Rows were chosen to be rich in hits. Some 3.8% of all compounds tested hit in one or more screens of this group.
# HT1080NT lethal – kills 2HG-producing HT-1080-NT fibrosarcoma cells; 360,000 tested, 1.6% active; HT-1080-NT fibrosarcoma viability, CellTiter-Glo ATP luminescence, 48 h; Potency, µM (doses to about 46.1 µM), hits mostly cytotoxic;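 also: NT is the 2HG producing partner of a matched IDH1 knockdown line; nearly all actives have a fitted effect of over 55% in size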
#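 Toxicity toward the 2HG-producing NT line was scored as %Activity, normalised to DMSO and no-cell wells, from CellTiter-Glo luminescence after 48 hours' treatment.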
# TGFb SMAD3 inh – inhibitors of TGF-b signaling | 410,000 tested, 1.2% active | Potency, µM (highest dose often 46.1 µM), usual class: inhibitors | HepG2 CAGA-GFP TGF-b/SMAD3 reporter, GFP fluorescence, 18 h; TGF-beta stimulated, 500 pg/mL final; also: nearly all actives have a fitted effect of over 65% in size
#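 HEPG2 CAGA-GFP cells (1000/well, DMEM with 1% FBS) were pre-incubated 2 h at 37 degrees C, given compound by pin tool, then stimulated with TGF-beta at 500 pg/mL final for 18 h before per-cell GFP fluorescence imaging.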
# HepG2 tox – HepG2 cytotoxicity, counter-screen for TGF-b inhibitors; 410,000 tested, 0.76% active; Potency, µM (titrated, usually from 46.1 µM), usual class: cytotoxic; HepG2 CAGA-GFP viability, ATP luminescence, 18 h
#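 CellTiter-Glo luminescence gave cytotoxicity after 18 hours at 37 degrees C. The cells were HepG2 CAGA-GFP in 1% FBS DMEM, stimulated with 500 pg/mL TGF-beta after compound addition. %Activity was normalised to no-cell wells (complete cell-killing) and DMSO (no toxicity), and curves were fitted and classified.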
# ATXN2 expr inh – reduces ATXN2 reporter expression in HEK-293 cells; HEK-293 ATXN2-luciferase reporter, luminescence, 24 h; Potency, µM (highest dose often 57 µM), actives largely listed as inhibitors; 360,000 tested, 0.72% active; AID 1745845; also: nearly all actives have a fitted effect of over 55% in size
#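 ATXN2-luciferase reporter cells (luciferase flanked by upstream and downstream ATXN2 gene portions) were treated 24 h at 37 °C with compounds at up to 57 uM. SteadyGlo luminescence gave expression; GF-AFC fluorescence gave viability.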
# HT1080 IDH1KD tx – HT-1080 IDH1 knockdown cell toxicity (counter line); HT-1080 IDH1 knockdown viability, ATP luminescence, 48 h; Potency, µM (series often up to 46.1 µM), hits mostly cytotoxic; 360,000 tested, 2% active; AID 686971
#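 Assay cells: HT-1080 with IDH1 knockdown, 750 per well, RPMI/5% FBS. Exposure: 48 h at 37 °C following 2 h pre-incubation. Read: CellTiter-Glo luminescence; fitted concentration-response, curve class assigned.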
# ATXN viability – cell viability loss in ATXN counter-screen; Potency, µM (titrated, usually from 56.7 µM), hits mostly cytotoxic; 400,000 tested, 0.49% active; AID 651635; S2 cells (HEK-293 line with an ATXN2-luciferase reporter) viability, CellTiter-Fluor protease fluorescence, 24 h; also: nearly all actives have a fitted effect of over 40% in size
# Numbers stand for hits; i = inactive; ? = inconclusive; nt = no result shown; [ ] = dose if it differs, or a comment. Calls follow the shape of the dose curve; as a rule, active = well fitted curve in the direction sought with a large enough effect; inconclusive = small, poorly fitted or top-dose-only effect, or another doubt; inactive = no such curve, though single readings can be large; an effect the other way counts as inactive or inconclusive.
SMILES,HT1080NT lethal,TGFb SMAD3 inh,HepG2 tox,ATXN2 expr inh,HT1080 IDH1KD tx,ATXN viability
COc1ccc(C(C)NCCC(c2ccc(OC(C)C)cc2)c2ccccc2OC)cc1 (stereo not given),14.6µM,11.2µM,12.6µM,?,?,nt
Cc1ccc(S(=O)(=O)N(Cc2nc(-c3cccc(C)c3)no2)C2CCCCC2)cc1,nt,?,i,nt,nt,nt
COc1ccc2nc(NC(=O)c3cnccn3)sc2c1,11.2µM,i,i,i,7.94µM,i
CCOC(=O)c1cc(CC)sc1NC(=O)C1CC(=O)NN1Cc1ccccc1 (stereo not given),?,?,i,i,21µM,i
OC1(c2ccc(Cl)cc2)CCN(Cc2cn[nH]c2-c2ccccc2)CC1,?,?,i,i,?,i
CC(C)Sc1ncc(Cl)c(C(=O)Nc2ccc(S(=O)(=O)N(C)c3ccccc3)cc2)n1,nt,i,i,i,nt,i
Cc1nc2cc(C(F)(F)F)ccc2n1CCNc1nc(-c2ccc(F)cc2)cs1,i,i,i,i,i,i
CCCN(Cc1cccs1)C(=O)Nc1ccc(Br)c(C)c1,nt,11µM,i,nt,nt,nt
COc1cc2c(cc1OC)C(C)N(C(=O)c1nccnc1C(=O)O)CC2 (stereo not given),i,i,i,i,i,i
CN(C)CCNC(=O)c1cccc(-c2cnc3c(NC=O)cc(-c4ccc(F)cc4)cn23)c1,?,?,11µM,i,23µM,nt
Fc1ccc(Nc2nc(SCc3cccc(F)c3)nc3ccccc23)cc1,nt,?,13µM,nt,nt,nt
COc1ccc(CN2CCN(Cc3ccc4cc(F)ccc4n3)CC2CCO)c(C)c1C (stereo not given),?,?,i,i,18µM,i
Cc1c(Cl)cccc1-n1ncc(C(=O)NC2CCCCC2)c1C1CCN(C(=O)OC(C)(C)C)CC1,nt,i,i,i,nt,i
Cc1ccc(C(=O)N2CCN3C(=O)c4ccccc4C23c2ccc(Cl)cc2)cc1 (stereo not given),?,i,i,i,?,?
CC(=O)Oc1ccc(C23c4ccccc4C2(OC(C)=O)c2cc(OC(C)=O)ccc23)cc1 (stereo not given),7.3µM,?,i,?,7.3µM,?
COc1ccc(/C=c2\[nH]c(=O)/c(=C/c3ccc(OC)c(OC)c3)[nH]c2=O)cc1OC,nt,i,i,nt,nt,nt
COc1cc(Cl)nn(-c2ccccc2)c1=O,i,i,i,i,i,i
CC(C)c1ccc(NC(=O)Nc2nc(C(N)C3CCCCC3)cs2)cc1 (stereo not given),?,22.4µM,10µM,?,20.6µM,?
COc1cccc(C(=O)Nc2ccc3c(cc2=O)[C@@H](NC(C)=O)CCc2cc(OC)c(OC)c(OC)c2-3)c1,5.8µM,?,i,i,4.6µM,i
CCCOc1ccc(NC(=O)CC2C(=O)N(c3cccc(OC)c3)C(=O)N2CCc2ccncc2)cc1 (stereo not given),nt,i,i,nt,nt,nt
CC1CCCC(NCC(O)COC(c2ccc(F)cc2)c2ccc(F)cc2)C1C (stereo not given),16µM,?,22µM,?,21µM,?
COc1cc(C)c2ccccc2n1,nt,i,i,nt,nt,nt
COc1ccccc1/C=C1\CCCC2=C1Nc1nnnn1C2c1ccccc1OC (stereo not given),i,13µM,i,i,?,i
Cc1nn(C)cc1CN1CCOc2ccc(C(C)(O)COc3ccccc3)cc2C1 (stereo not given),nt,nt,nt,nt,nt,i
O=[N+]([O-])c1ccc(COc2cccc(CN3CCCC3)c2)cc1,i,i,i,i,i,i
SMILES,HT1080NT lethal,TGFb SMAD3 inh,HepG2 tox,ATXN2 expr inh,HT1080 IDH1KD tx,ATXN viability
CC(C)(C)n1ncc2c(=O)n(CC(=O)NCc3ccc(F)cc3)cnc21,?,i,i,i,13µM,i
CCC1(C2CCN(C(=O)c3ccccc3Cl)CC2)NC(=O)N(CCc2scnc2C)C1=O (stereo not given),nt,nt,nt,nt,nt,i
COc1cccc(CNC(=O)c2sc3ncccc3c2-n2c(C)ccc2C)c1OC,nt,?,i,?,nt,?
COc1ccc(-c2cc(C(F)(F)F)n3nc(C(=O)O)c(Cl)c3n2)cc1OC,nt,i,i,nt,nt,nt
CN(C)CCCN(C(=O)c1cc(-c2cccs2)nc2ccccc12)c1nc2ccc(F)cc2s1,8.2µM,?,i,?,21µM,?
NC(Cc1ccc(F)cc1)c1csc(Nc2nccc(C(F)(F)F)n2)n1 (stereo not given),23µM,?,i,i,15µM,nt
COc1ccc(C(=O)/C=C/c2ccccc2)c(OC)c1,i,?,i,?,?,?
COCc1cc(=O)n2[nH]c(C)c(-c3ccc(Cl)cc3)c2n1,i,i,14µM,nt,?,i
O=[N+]([O-])c1ccccc1S(=O)(=O)NCc1ccccn1,nt,i,i,nt,nt,nt
CCOC(=O)C1=C(C)N=c2s/c(=C\c3ccc(O)c([N+](=O)[O-])c3)c(=O)n2C1c1ccccc1OC (stereo not given),?,i,i,?,i,?
COc1ccc(N(CC(=O)NCc2ccccc2Cl)S(=O)(=O)c2c(C)[nH]c(=O)[nH]c2=O)cc1,nt,i,i,i,nt,i
Cc1ccc2ncnc(NCc3ccco3)c2c1,nt,i,i,nt,nt,nt
CCN(CC)C(=O)CC(c1ccc(OC)cc1)c1c(OC)cc(OC)c2c(-c3ccccc3)cc(=O)oc12 (stereo not given),nt,?,i,nt,nt,nt
CCOc1ccc(NS(=O)(=O)c2cc(NC(=O)c3ccc(C)cc3)ccc2Cl)cc1,2.3µM,?,i,i,3.7µM,?
N=c1n(CCN2CCCCC2)c2ccccc2n1CC(=O)c1cccc([N+](=O)[O-])c1,i,?,13µM,?,i,?
CC(C)C[C@@H]1COc2cccc(N3CCN(Cc4ccccc4F)CC3)c2S(=O)(=O)N1,i,nt,nt,?,i,?
O=C(c1nnsc1S(=O)(=O)c1ccc(Cl)cc1)N1CCOCC1,14.6µM,?,12.6µM,?,?,nt
Cc1c(Cl)ccc2c(C(=O)NCCN3CCCCC3)cc(-c3ccccn3)nc12,?,i,i,i,23µM,?
Cn1c(C(=O)NCc2cccc(F)c2)cc2cc(S(=O)(=O)N3CCCCC3)ccc21,nt,?,i,nt,nt,nt
CC(C)N1CCc2c(sc(NC(=O)c3cc4cc([N+](=O)[O-])ccc4s3)c2C(N)=O)C1,?,?,13µM,?,?,nt
O=C(Cn1cc(C(F)(F)F)ccc1=O)N/N=C/c1ccccc1O,?,i,i,i,15µM,i
Cc1ccc(C(=O)C(C(=O)/C=C/c2ccccc2)=C2SCCCS2)cc1,12µM,i,i,13µM,10µM,nt
O=C(c1ccc(S(=O)(=O)Cc2cc(F)ccc2F)c([N+](=O)[O-])c1)N1CCCC1,?,?,i,i,21µM,i
CCOc1cccc(C2C=C(c3ccc4c(c3)OCO4)NC(c3ccc(Br)cc3)N2)c1O (stereo not given),nt,?,i,nt,nt,nt
CC1=C(C(=O)OC(C)C)C(c2cccc([N+](=O)[O-])c2)C(C(=O)OC2CN(C(c3ccccc3)c3ccccc3)C2)=C(N)N1 (stereo not given),nt,nt,nt,32µM,nt,35µM

# Screening results (PubChem)
